Shown are actives, neighbours in structure and some others; about 3.7% of the full set was active somewhere.
BoNT F protease: inhibitors of Botulinum neurotoxin F light chain protease | Multiplex microsphere protease cleavage assay, flow cytometry | inhibition, % at 10 µM | hit rate 0.22% among 360,000 | AID 588497; in the data active means inhibition above about 35%, passing the limit was not always enough; inconclusive means no clear call, values can overlap the other calls; further: plate controls were buffer without enzyme for full effect and enzyme alone for no effect
Anthrax LF prot: blocks Bacillus anthracis lethal factor protease | hit rate 0.12% among 360,000 | multiplex microsphere protease cleavage assay, LF | inhibition, % at 10 µM | P15917; further: plate controls were buffer without enzyme for full effect and enzyme alone for no effect
Target sequence (P15917 whole entry, looked up): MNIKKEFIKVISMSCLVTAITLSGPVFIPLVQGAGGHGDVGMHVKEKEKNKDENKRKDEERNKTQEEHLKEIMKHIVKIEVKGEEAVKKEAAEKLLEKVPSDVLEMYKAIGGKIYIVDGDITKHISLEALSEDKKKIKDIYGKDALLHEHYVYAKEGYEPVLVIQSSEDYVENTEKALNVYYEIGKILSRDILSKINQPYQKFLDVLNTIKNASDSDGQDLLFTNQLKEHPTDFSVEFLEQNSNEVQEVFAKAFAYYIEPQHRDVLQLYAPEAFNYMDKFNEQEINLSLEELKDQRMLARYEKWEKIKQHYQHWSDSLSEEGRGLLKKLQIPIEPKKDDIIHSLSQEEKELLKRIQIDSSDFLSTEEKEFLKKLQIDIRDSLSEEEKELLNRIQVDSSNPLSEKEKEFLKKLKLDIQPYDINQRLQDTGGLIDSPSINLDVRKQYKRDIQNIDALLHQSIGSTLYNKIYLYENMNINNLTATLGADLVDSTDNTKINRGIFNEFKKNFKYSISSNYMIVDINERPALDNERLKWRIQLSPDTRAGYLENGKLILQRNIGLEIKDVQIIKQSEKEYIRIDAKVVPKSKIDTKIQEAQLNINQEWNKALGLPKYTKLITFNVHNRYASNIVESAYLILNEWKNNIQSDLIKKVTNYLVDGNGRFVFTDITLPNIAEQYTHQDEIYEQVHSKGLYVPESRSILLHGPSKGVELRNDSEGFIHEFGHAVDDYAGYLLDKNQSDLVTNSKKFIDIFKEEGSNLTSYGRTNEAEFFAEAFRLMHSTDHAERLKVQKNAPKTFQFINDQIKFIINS
Bead autofluor: flagged as autofluorescent in microsphere protease counterscreen | compound autofluorescence counterscreen, microsphere flow cytometry; hits give high values | fluorescence intensity (concentration not given with the values) | hit rate 3.1% among 360,000 | AID 624483; in the data active means fluorescence intensity above about 16000; inconclusive means no clear call, values can overlap the other calls
BH1578 lux ind: induces V. cholerae light production without autoinducers. V. cholerae BH1578 lux reporter, luminescence, 6 h. activation, % at 18.7 µM. hit rate 0.16% among 350,000; in the data active means activation mostly above about 9.7%, no sharp cut-off; inconclusive means no clear call, values can overlap the other calls; inactive means mostly below about 3.7%
BJeLR lethal: BJeLR cell viability loss | BJeLR (HRASV12) viability, CellTiter-Glo ATP luminescence, 48 h | inhibition, % (no concentration beside the values) | hit rate 0.17% among 300,000 | AID 1554; in the data active means inhibition above about 50%; inconclusive means no clear call, values can overlap the other calls
BoNT A protease: blocks Botulinum neurotoxin A light chain protease; inhibition, % at 10 µM; AID 588499; hit rate 0.17% among 360,000; multiplex microsphere protease substrate cleavage, flow cytometry; further: plate controls were buffer without enzyme for full effect and enzyme alone for no effect
* hit, by the source's call; i = inactive; ? = inconclusive; . = no result shown. Unless noted, no stated cut-off is given here; in the data, active means inhibition above about 30%; inconclusive means no clear call, values can overlap the other calls; inactive means below that.

SMILES | BoNT F protease | Anthrax LF prot | Bead autofluor | BH1578 lux ind | BJeLR lethal | BoNT A protease
Cc1c(OCc2nn[nH]n2)ccc2c3c(c(=O)oc12)CCCC3 | 1 | -1 | 22827* | 6 | -7 | 2
Cc1c(C(=O)Nc2ccc(F)cc2)oc2ccc(S(=O)(=O)N3CCC4(CC3)OCCO4)cc12 | 5 | -1 | 21736* | 0 | 1 | 4
COC(=O)c1noc(-c2ccc(OC)cc2)n1 | -8 | 5 | 3569 | i | -10 | 1
CCC(CC)C(=O)Nc1cccc(S(=O)(=O)c2cccc(NC(=O)C(CC)CC)c2)c1 | -1 | -1 | 16846* | -12 | 0 | -1
COc1cc(C(c2c(C)[nH][nH]c2=O)c2c(C)[nH][nH]c2=O)ccc1OS(=O)(=O)c1ccc(C)cc1 | -10 | 0 | 4330 | 0 | 3 | 0
Cc1ccc(C)c(NC(=O)CSc2nnc(CCNC(=O)OC(C)(C)C)o2)c1 | 0 | 6 | 15807 | -2 | 0 | 1
O=c1c2nnn(Cc3ccc(Cl)cc3)c2ncn1Cc1ccc(F)cc1 | -2 | -1 | 22862* | 3 | -10 | 1
O=C(C1CCN(S(=O)(=O)N2CCC3(CC2)OCCO3)CC1)N1CCOCC1 | 0 | -4 | 9675 | 3 | 6 | 1
O=C(COC(=O)c1cn(-c2ccccc2)nc1-c1ccccc1)c1cccc([N+](=O)[O-])c1 | -5 | -5 | 16553* | 1 | -6 | -1
O=C(COC(=O)Cc1cccs1)NCC(=O)Nc1ccc(F)cc1 | -3 | 4 | 3858 | i | . | 0
O=C(O)c1cn(-c2ccccc2)c(=O)c2ccccc12 | 2 | -3 | 2861 | i | -12 | 0
COC(=O)c1[nH]c(C)c(/C(O)=C2\C(=O)C(=O)N(CCN(C)C)C2c2cccs2)c1C (stereo not given) | -2 | -5 | 20496* | i | -4 | 1
CCCCn1nc(C(=O)N(C)Cc2nc3ccccc3c(=O)[nH]2)c2ccccc2c1=O | 4 | -3 | 3881 | -1 | . | 0
Cc1ccc(S(=O)(=O)NC2(C(=O)O)CCCCC2)cc1 | -2 | -1 | 23381* | i | -5 | -2
COc1ccc(C(=O)CC(Nc2ccc([N+](=O)[O-])cc2)c2ccc(OC)cc2)cc1 (stereo not given) | -4 | -2 | 24070* | 0 | 9 | -2
S=c1[nH]nc(C2CCCCC2)n1/N=C/c1ccccc1Cl | ? | 0 | 4102 | 1 | -11 | -2
CCn1ncc(C2=NOC(C(=O)N3CCC(C(N)=O)CC3)C2)c1C (stereo not given) | 4 | -7 | 21518* | i | -3 | ?
CC(=O)Nc1cccc(-n2nnc(SCC(=O)Nc3ccc(F)c(Cl)c3)n2)c1 | -294 | -50 | 16932* | i | 9 | -51
Nc1nc2c(c(=O)[nH]1)C(c1ccccc1)C1=C(N2)c2ccccc2C1=O (stereo not given) | -2 | -2 | 4504 | i | -1 | 0
Cc1nc2c(OCc3ccc(Cl)cc3)cccn2c1N(C)C(=O)CCC1CCCC1 | -3 | -6 | 3740 | 0 | . | 0
O=C(/C=C/c1ccco1)N(c1ccccn1)c1ccccn1 | -2 | -7 | 4263 | 0 | 9 | 0
Cc1ccc(C(=O)Oc2coc(CSc3nnc(NC(=O)C4CC4)s3)cc2=O)cc1C | -7 | 0 | 1984 | i | . | 34*
Cc1cc(NC(=O)COC(=O)c2cc([N+](=O)[O-])ccc2N2CCOCC2)ccc1Br | . | . | . | 0 | -4 | .
COCCNS(=O)(=O)c1ccc(C2CNC(=O)C2)cc1 (stereo not given) | -1 | -2 | 5261 | 0 | -11 | 0
CN1CCN(C(=O)C2Cc3c(-c4ccc5c(c4)OCO5)ccnc3O2)CC1 (stereo not given) | 4 | 0 | 3706 | -1 | . | 0
SMILES | BoNT F protease | Anthrax LF prot | Bead autofluor | BH1578 lux ind | BJeLR lethal | BoNT A protease
CC(=O)Oc1ccc2c(c1)Oc1cc(OC(C)=O)ccc1C21OC(=O)c2ccccc21 | -123 | -57 | 17180* | 0 | . | -15
CCCOc1ccc(N2C(=O)CC(N(Cc3ccco3)C(=O)CC)C2=O)cc1 (stereo not given) | 23 | 8 | 4054 | 1 | 2 | 4
CSc1nc(SCC(=O)NC(c2ccccc2)c2ccccc2)c2c3c(sc2n1)CN(C)CC3 | -4 | 5 | 16363* | -2 | 5 | 4
N#CCCSc1ncnc2c1oc1ccccc12 | -1 | -2 | 18891* | i | -5 | 2
Cc1ccc(-c2cc(C(=O)Nc3c(C)n(C)n(-c4ccccc4)c3=O)[nH]n2)c(O)c1 | 0 | -2 | 22384* | i | -4 | ?
CN(C)c1ccc(NC(=O)c2ccc3nsnc3c2)cc1 | -3 | -4 | 22463* | i | -8 | ?
CC(C)c1nc(SCC(=O)N2CCCC2)c2ccccc2n1 | 1 | 0 | 22830* | 0 | 11 | ?
Cc1ccc(C(=O)NC(=S)c2c(C)cc3ccccn23)cc1 | -8 | -2 | 4024 | i | . | 0
Cc1cnn(CCC(=O)NNC(=S)NCC(C)C)c1 | -8 | -2 | 3437 | 0 | 7 | -1
C=CCc1c(C)c(C#N)c2nc3ccccc3n2c1NCCN(C)C | -4 | 2 | 3231 | -1 | -19 | 1
CCOc1ccc(N=Cc2c(C)[nH]n(-c3nc4ccccc4[nH]3)c2=O)cc1 | 1 | -1 | 2780 | 0 | 65* | 0
O=C(OCC(=O)N1CCOCC1)c1ccc(Cl)nc1 | 3 | -4 | 22562* | 0 | 6 | 1
CCOc1ccccc1C(=O)NCC(=O)NNC(=O)c1cccs1 | -6 | 3 | 3978 | 0 | . | 0
CCNC(=O)C1(C)CCN(C(=O)CCc2ccccc2)C1 (stereo not given) | -1 | -6 | 2936 | -2 | . | 0
Cc1ccccc1/C(N)=N/OC(=O)N1c2ccccc2Sc2ccccc21 | -5 | -2 | 23999* | 0 | 1 | -2
COC(=O)c1c(S(N)(=O)=O)c2ccccc2n1C | -5 | -3 | 21700* | i | -8 | -2
COc1cc2cc(C(c3nnnn3C3CCCC3)N3CCCCCC3)c(=O)[nH]c2cc1OC (stereo not given) | -4 | 0 | 20987* | i | -19 | -1
CCCCNc1nc(N(C)c2ccccc2)nc(-n2ccnc2)n1 | -3 | -4 | 23497* | i | -10 | -1
COC(=O)CSc1nnc(CNC(=O)c2ccc(S(=O)(=O)N3CCCCC3)cc2)n1C | -4 | 1 | 24100* | 0 | . | -1
O=C(c1ccc(S(=O)(=O)N2CCOCC2)cc1)N1CCCc2ccccc21 | -3 | 2 | 17398* | i | 3 | -2
CS(=O)(=O)N(CC(=O)Nc1ccccc1F)C1CCCCC1 | -13 | 0 | 4258 | -2 | 4 | -2
CC12CCC(C(=O)NCc3ccccc3)(OC1=O)C2(C)C (stereo not given) | -2 | -1 | 2359 | i | 1 | 0
COc1cccc(C2=NOC(C(=O)Nc3cc(OC)c(OC)c(OC)c3)C2)c1 (stereo not given) | -3 | -4 | 21270* | -1 | 2 | -3
COc1ccc(C(C)(O)c2nc(-c3ccc4ccccc4c3)cs2)cc1 (stereo not given) | -5 | -5 | 4066 | i | . | 0
CC1CCCC(C)N1C(=O)Cn1nnc(-c2ccccc2)n1 (stereo not given) | 13 | 8 | 2793 | i | 3 | -1

Source: PubChem
